# Reference: article PMC11006913
# Positions count from the first letter of the chain named.
# Assays:
# Assay in all cases: PBM; 200 nM protein, PBS
# Settings in all cases: dsDNA, one strand shown
# VENTX [1] = molecular target: T1, VENTX (Homo sapiens, UniProt O95231 78-163, R121Q)
# T1 sequence: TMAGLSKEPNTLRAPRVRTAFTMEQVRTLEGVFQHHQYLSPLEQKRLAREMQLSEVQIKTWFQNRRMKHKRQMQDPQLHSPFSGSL
# VENTX [2] = molecular target: T2, VENTX (Homo sapiens, UniProt O95231 78-163)
# T2 sequence: T1 sequence with Q44R
# VENTX [3] = molecular target: T3, VENTX (Homo sapiens, UniProt O95231 78-163, Y115F)
# T3 sequence: T1 sequence with Y38F, Q44R
# HOXA7 [4] = molecular target: HOXA7 (Homo sapiens, UniProt P31268 116-202)
# Sequence of HOXA7 (Homo sapiens, UniProt P31268 116-202) (P31268 116-202): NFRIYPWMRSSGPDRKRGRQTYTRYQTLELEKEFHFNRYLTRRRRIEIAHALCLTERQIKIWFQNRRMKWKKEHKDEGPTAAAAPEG
# HOXB6 [5] = molecular target: HOXB6 (Homo sapiens, UniProt P17509 132-218, K202E)
# Sequence of HOXB6 (Homo sapiens, UniProt P17509 132-218, K202E) (P17509 132-218 K202E): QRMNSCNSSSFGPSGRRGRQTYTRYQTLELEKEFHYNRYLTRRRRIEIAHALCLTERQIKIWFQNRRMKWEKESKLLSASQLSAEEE
# HOXA7 [6] = molecular target: HOXA7 (Homo sapiens, UniProt P31268 116-202, W177C)
# Sequence of HOXA7 (Homo sapiens, UniProt P31268 116-202, W177C) (P31268 116-202 W177C): as the sequence (P31268 116-202) above, with W62C counted along it
# HOXB6 [7] = molecular target: HOXB6 (Homo sapiens, UniProt P17509 132-218)
# Sequence of HOXB6 (Homo sapiens, UniProt P17509 132-218) (P17509 132-218): as the sequence (P17509 132-218 K202E) above, with E71K counted along it
# PAX4 [8] = molecular target: T4, PAX4 (Homo sapiens, UniProt O43316 9-242, R200K)
# T4 sequence: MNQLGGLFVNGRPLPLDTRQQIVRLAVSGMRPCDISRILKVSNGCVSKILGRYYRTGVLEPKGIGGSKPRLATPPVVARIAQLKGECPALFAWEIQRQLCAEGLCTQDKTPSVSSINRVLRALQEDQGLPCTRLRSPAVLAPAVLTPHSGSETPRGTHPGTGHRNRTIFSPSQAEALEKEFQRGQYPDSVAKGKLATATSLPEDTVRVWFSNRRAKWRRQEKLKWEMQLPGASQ
# PAX4 [9] = molecular target: T5, PAX4 (Homo sapiens, UniProt O43316 9-242)
# T5 sequence: T4 sequence with K192R
# HOXB9 [10] = molecular target: HOXB9 (Homo sapiens, UniProt P17482 171-250)
# Sequence of HOXB9 (Homo sapiens, UniProt P17482 171-250) (P17482 171-250): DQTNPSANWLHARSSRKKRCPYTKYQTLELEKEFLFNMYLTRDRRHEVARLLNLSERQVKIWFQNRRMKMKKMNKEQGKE
# PAX4 [11] = molecular target: T6, PAX4 (Homo sapiens, UniProt O43316 9-242, R200Q)
# T6 sequence: T4 sequence with K192Q
# PAX4 [12] = molecular target: T7, PAX4 (Homo sapiens, UniProt O43316 9-242, F177V)
# T7 sequence: T4 sequence with F169V, K192R
# PAX4 [13] = molecular target: T8, PAX4 (Homo sapiens, UniProt O43316 9-242, F177Y)
# T8 sequence: T4 sequence with F169Y, K192R
# HOXB9 [14] = molecular target: HOXB9 (Homo sapiens, UniProt P17482 171-250, R186Q)
# Sequence of HOXB9 (Homo sapiens, UniProt P17482 171-250, R186Q) (P17482 171-250 R186Q): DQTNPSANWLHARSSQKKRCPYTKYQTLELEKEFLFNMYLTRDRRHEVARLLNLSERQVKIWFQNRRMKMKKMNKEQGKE
# PAX4 [15] = molecular target: T9, PAX4 (Homo sapiens, UniProt O43316 9-242, R227W)
# T9 sequence: T4 sequence with K192R, R219W
# NKX2-6 [16] = molecular target: T10, NKX2-6 (Homo sapiens, UniProt A6NCS4 118-204, R150C)
# T10 sequence: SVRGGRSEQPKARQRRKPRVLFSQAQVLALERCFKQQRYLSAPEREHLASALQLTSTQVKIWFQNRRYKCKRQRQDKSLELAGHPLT
# ALX4 [17] = molecular target: ALX4 (Homo sapiens, UniProt Q9H161 200-286)
# Sequence of ALX4 (Homo sapiens, UniProt Q9H161 200-286) (Q9H161 200-286): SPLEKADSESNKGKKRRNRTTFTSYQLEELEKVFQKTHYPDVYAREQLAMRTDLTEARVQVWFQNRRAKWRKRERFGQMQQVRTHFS
# ALX4 [18] = molecular target: ALX4 (Homo sapiens, UniProt Q9H161 200-286, Q225E)
# Sequence of ALX4 (Homo sapiens, UniProt Q9H161 200-286, Q225E) (Q9H161 200-286 Q225E): as the sequence (Q9H161 200-286) above, with Q26E counted along it
# ALX3 [19] = molecular target: ALX3 (Homo sapiens, UniProt O95076 139-225, N203Q)
# Sequence of ALX3 (Homo sapiens, UniProt O95076 139-225, N203Q) (O95076 139-225 N203Q): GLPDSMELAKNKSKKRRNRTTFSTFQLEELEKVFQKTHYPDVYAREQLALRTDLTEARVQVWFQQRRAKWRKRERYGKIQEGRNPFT
# NKX2-6 [20] = molecular target: T11, NKX2-6 (Homo sapiens, UniProt A6NCS4 118-204)
# T11 sequence: T10 sequence with C33R
# ALX3 [21] = molecular target: ALX3 (Homo sapiens, UniProt O95076 139-225)
# Sequence of ALX3 (Homo sapiens, UniProt O95076 139-225) (O95076 139-225): as the sequence (O95076 139-225 N203Q) above, with Q65N counted along it
# VAX1 [22] = molecular target: VAX1 (Homo sapiens, UniProt Q5SQQ9 86-172)
# Sequence of VAX1 (Homo sapiens, UniProt Q5SQQ9 86-172) (Q5SQQ9 86-172): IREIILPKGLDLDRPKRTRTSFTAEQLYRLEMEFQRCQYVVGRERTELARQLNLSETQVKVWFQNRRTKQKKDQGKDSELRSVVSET
# ALX3 [23] = molecular target: ALX3 (Homo sapiens, UniProt O95076 139-225, L168Q)
# Sequence of ALX3 (Homo sapiens, UniProt O95076 139-225, L168Q) (O95076 139-225 L168Q): as the sequence (O95076 139-225 N203Q) above, with L30Q, Q65N counted along it
# NKX2-6 [24] = molecular target: T12, NKX2-6 (Homo sapiens, UniProt A6NCS4 118-204, F151L)
# T12 sequence: T10 sequence with C33R, F34L
# ALX3 [25] = molecular target: ALX3 (Homo sapiens, UniProt O95076 139-225, L168V)
# Sequence of ALX3 (Homo sapiens, UniProt O95076 139-225, L168V) (O95076 139-225 L168V): as the sequence (O95076 139-225 N203Q) above, with L30V, Q65N counted along it
# VAX1 [26] = molecular target: VAX1 (Homo sapiens, UniProt Q5SQQ9 86-172, T142I)
# Sequence of VAX1 (Homo sapiens, UniProt Q5SQQ9 86-172, T142I) (Q5SQQ9 86-172 T142I): as the sequence (Q5SQQ9 86-172) above, with T57I counted along it
# ALX3 [27] = molecular target: ALX3 (Homo sapiens, UniProt O95076 139-225, N203S)
# Sequence of ALX3 (Homo sapiens, UniProt O95076 139-225, N203S) (O95076 139-225 N203S): as the sequence (O95076 139-225 N203Q) above, with Q65S counted along it
# VAX1 [28] = molecular target: VAX1 (Homo sapiens, UniProt Q5SQQ9 86-172, K157R)
# Sequence of VAX1 (Homo sapiens, UniProt Q5SQQ9 86-172, K157R) (Q5SQQ9 86-172 K157R): as the sequence (Q5SQQ9 86-172) above, with K72R counted along it
# HOXC10 [29] = molecular target: HOXC10 (Homo sapiens, UniProt Q9NYD6 254-340)
# Sequence of HOXC10 (Homo sapiens, UniProt Q9NYD6 254-340) (Q9NYD6 254-340): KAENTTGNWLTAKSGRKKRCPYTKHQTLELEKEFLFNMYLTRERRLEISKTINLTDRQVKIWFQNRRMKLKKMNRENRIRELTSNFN
# HOXC10 [30] = molecular target: HOXC10 (Homo sapiens, UniProt Q9NYD6 254-340, K271E)
# Sequence of HOXC10 (Homo sapiens, UniProt Q9NYD6 254-340, K271E) (Q9NYD6 254-340 K271E): as the sequence (Q9NYD6 254-340) above, with K18E counted along it
sequence,measurement,setting,value
CTAATGGC,binding signal,VENTX [1],"12 upbm affinity estimate (log intensity, higher = more binding, comparable within an allelic series)"
same,binding signal,VENTX [2],"12.7 upbm affinity estimate (log intensity, higher = more binding, comparable within an allelic series)"
same,binding signal,VENTX [3],"11.8 upbm affinity estimate (log intensity, higher = more binding, comparable within an allelic series)"
CATTAGAA,binding signal,VENTX [1],"10.5 upbm affinity estimate (log intensity, higher = more binding, comparable within an allelic series)"
same,binding signal,VENTX [2],"11.1 upbm affinity estimate (log intensity, higher = more binding, comparable within an allelic series)"
same,binding signal,VENTX [3],"10.4 upbm affinity estimate (log intensity, higher = more binding, comparable within an allelic series)"
ACCCATTA,binding signal,VENTX [1],"12.1 upbm affinity estimate (log intensity, higher = more binding, comparable within an allelic series)"
same,binding signal,VENTX [2],"12.9 upbm affinity estimate (log intensity, higher = more binding, comparable within an allelic series)"
same,binding signal,HOXA7 [4],"11.2 upbm affinity estimate (log intensity, higher = more binding, comparable within an allelic series)"
same,binding signal,VENTX [3],"11.7 upbm affinity estimate (log intensity, higher = more binding, comparable within an allelic series)"
same,binding signal,HOXB6 [5],"9.84 upbm affinity estimate (log intensity, higher = more binding, comparable within an allelic series)"
same,binding signal,HOXA7 [6],"8.76 upbm affinity estimate (log intensity, higher = more binding, comparable within an allelic series)"
same,binding signal,HOXB6 [7],"11.8 upbm affinity estimate (log intensity, higher = more binding, comparable within an allelic series)"
CCGAATTA,binding signal,VENTX [1],"10.1 upbm affinity estimate (log intensity, higher = more binding, comparable within an allelic series)"
same,binding signal,VENTX [2],"10.6 upbm affinity estimate (log intensity, higher = more binding, comparable within an allelic series)"
same,binding signal,PAX4 [8],"11.8 upbm affinity estimate (log intensity, higher = more binding, comparable within an allelic series)"
same,binding signal,VENTX [3],"9.98 upbm affinity estimate (log intensity, higher = more binding, comparable within an allelic series)"
same,binding signal,PAX4 [9],"12.4 upbm affinity estimate (log intensity, higher = more binding, comparable within an allelic series)"
same,binding signal,HOXB9 [10],"10.1 upbm affinity estimate (log intensity, higher = more binding, comparable within an allelic series)"
same,binding signal,PAX4 [11],"11.8 upbm affinity estimate (log intensity, higher = more binding, comparable within an allelic series)"
same,binding signal,PAX4 [12],"10.4 upbm affinity estimate (log intensity, higher = more binding, comparable within an allelic series)"
same,binding signal,PAX4 [13],"11.1 upbm affinity estimate (log intensity, higher = more binding, comparable within an allelic series)"
same,binding signal,HOXB9 [14],"10 upbm affinity estimate (log intensity, higher = more binding, comparable within an allelic series)"
same,binding signal,PAX4 [15],"10.9 upbm affinity estimate (log intensity, higher = more binding, comparable within an allelic series)"
AATAACAC,binding signal,VENTX [1],"9.57 upbm affinity estimate (log intensity, higher = more binding, comparable within an allelic series)"
same,binding signal,VENTX [2],"9.93 upbm affinity estimate (log intensity, higher = more binding, comparable within an allelic series)"
ATTAGGTG,binding signal,VENTX [1],"10.8 upbm affinity estimate (log intensity, higher = more binding, comparable within an allelic series)"
same,binding signal,VENTX [2],"11.2 upbm affinity estimate (log intensity, higher = more binding, comparable within an allelic series)"
same,binding signal,HOXA7 [4],"10 upbm affinity estimate (log intensity, higher = more binding, comparable within an allelic series)"
same,binding signal,VENTX [3],"10.5 upbm affinity estimate (log intensity, higher = more binding, comparable within an allelic series)"
same,binding signal,HOXA7 [6],"8.8 upbm affinity estimate (log intensity, higher = more binding, comparable within an allelic series)"
CGGCCCCA,binding signal,VENTX [1],"8.18 upbm affinity estimate (log intensity, higher = more binding, comparable within an allelic series)"
same,binding signal,VENTX [2],"8.34 upbm affinity estimate (log intensity, higher = more binding, comparable within an allelic series)"
same,binding signal,PAX4 [8],"9.24 upbm affinity estimate (log intensity, higher = more binding, comparable within an allelic series)"
same,binding signal,VENTX [3],"8.08 upbm affinity estimate (log intensity, higher = more binding, comparable within an allelic series)"
same,binding signal,PAX4 [9],"9.19 upbm affinity estimate (log intensity, higher = more binding, comparable within an allelic series)"
same,binding signal,NKX2-6 [16],"9.36 upbm affinity estimate (log intensity, higher = more binding, comparable within an allelic series)"
same,binding signal,PAX4 [11],"9.28 upbm affinity estimate (log intensity, higher = more binding, comparable within an allelic series)"
same,binding signal,PAX4 [12],"9.21 upbm affinity estimate (log intensity, higher = more binding, comparable within an allelic series)"
same,binding signal,PAX4 [13],"9.24 upbm affinity estimate (log intensity, higher = more binding, comparable within an allelic series)"
same,binding signal,PAX4 [15],"9.25 upbm affinity estimate (log intensity, higher = more binding, comparable within an allelic series)"
CGATTAAG,binding signal,VENTX [1],"11.4 upbm affinity estimate (log intensity, higher = more binding, comparable within an allelic series)"
same,binding signal,VENTX [2],"12.4 upbm affinity estimate (log intensity, higher = more binding, comparable within an allelic series)"
same,binding signal,VENTX [3],"11.3 upbm affinity estimate (log intensity, higher = more binding, comparable within an allelic series)"
CGCCTGCC,binding signal,VENTX [1],"8.19 upbm affinity estimate (log intensity, higher = more binding, comparable within an allelic series)"
same,binding signal,VENTX [2],"8.35 upbm affinity estimate (log intensity, higher = more binding, comparable within an allelic series)"
same,binding signal,ALX4 [17],"7.81 upbm affinity estimate (log intensity, higher = more binding, comparable within an allelic series)"
same,binding signal,VENTX [3],"8.31 upbm affinity estimate (log intensity, higher = more binding, comparable within an allelic series)"
same,binding signal,ALX4 [18],"8.15 upbm affinity estimate (log intensity, higher = more binding, comparable within an allelic series)"
same,binding signal,NKX2-6 [16],"9.32 upbm affinity estimate (log intensity, higher = more binding, comparable within an allelic series)"
same,binding signal,ALX3 [19],"7.68 upbm affinity estimate (log intensity, higher = more binding, comparable within an allelic series)"
same,binding signal,NKX2-6 [20],"9.1 upbm affinity estimate (log intensity, higher = more binding, comparable within an allelic series)"
same,binding signal,ALX3 [21],"7.56 upbm affinity estimate (log intensity, higher = more binding, comparable within an allelic series)"
same,binding signal,VAX1 [22],"7.07 upbm affinity estimate (log intensity, higher = more binding, comparable within an allelic series)"
same,binding signal,ALX3 [23],"7.74 upbm affinity estimate (log intensity, higher = more binding, comparable within an allelic series)"
same,binding signal,NKX2-6 [24],"9.19 upbm affinity estimate (log intensity, higher = more binding, comparable within an allelic series)"
same,binding signal,ALX3 [25],"7.77 upbm affinity estimate (log intensity, higher = more binding, comparable within an allelic series)"
same,binding signal,VAX1 [26],"7.24 upbm affinity estimate (log intensity, higher = more binding, comparable within an allelic series)"
same,binding signal,ALX3 [27],"7.7 upbm affinity estimate (log intensity, higher = more binding, comparable within an allelic series)"
same,binding signal,VAX1 [28],"7.15 upbm affinity estimate (log intensity, higher = more binding, comparable within an allelic series)"
CCCCTCAG,binding signal,VENTX [1],"8.25 upbm affinity estimate (log intensity, higher = more binding, comparable within an allelic series)"
same,binding signal,VENTX [2],"8.19 upbm affinity estimate (log intensity, higher = more binding, comparable within an allelic series)"
same,binding signal,HOXC10 [29],"10.1 upbm affinity estimate (log intensity, higher = more binding, comparable within an allelic series)"
same,binding signal,VENTX [3],"8.01 upbm affinity estimate (log intensity, higher = more binding, comparable within an allelic series)"
same,binding signal,HOXC10 [30],"10.1 upbm affinity estimate (log intensity, higher = more binding, comparable within an allelic series)"
GCGGGTCC,binding signal,VENTX [1],"8.12 upbm affinity estimate (log intensity, higher = more binding, comparable within an allelic series)"
same,binding signal,VENTX [2],"8.25 upbm affinity estimate (log intensity, higher = more binding, comparable within an allelic series)"
same,binding signal,HOXC10 [29],"10 upbm affinity estimate (log intensity, higher = more binding, comparable within an allelic series)"
same,binding signal,VENTX [3],"8.16 upbm affinity estimate (log intensity, higher = more binding, comparable within an allelic series)"
same,binding signal,HOXC10 [30],"10 upbm affinity estimate (log intensity, higher = more binding, comparable within an allelic series)"
